Assay results from ChEMBL document CHEMBL1961873, “Compounds: GSK PKIS; Assays: Nanosyn kinase panel” (2012).

Columns and labels:
[1] = molecular target: T1, Serine/threonine-protein kinase TBK1 (Homo sapiens) (UniProt Q9UHD2); settings: at 1 µM;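 note: values are mean inhibition of TBK1, screened as part of the GSK published kinase inhibitor set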
T1 sequence (whole entry): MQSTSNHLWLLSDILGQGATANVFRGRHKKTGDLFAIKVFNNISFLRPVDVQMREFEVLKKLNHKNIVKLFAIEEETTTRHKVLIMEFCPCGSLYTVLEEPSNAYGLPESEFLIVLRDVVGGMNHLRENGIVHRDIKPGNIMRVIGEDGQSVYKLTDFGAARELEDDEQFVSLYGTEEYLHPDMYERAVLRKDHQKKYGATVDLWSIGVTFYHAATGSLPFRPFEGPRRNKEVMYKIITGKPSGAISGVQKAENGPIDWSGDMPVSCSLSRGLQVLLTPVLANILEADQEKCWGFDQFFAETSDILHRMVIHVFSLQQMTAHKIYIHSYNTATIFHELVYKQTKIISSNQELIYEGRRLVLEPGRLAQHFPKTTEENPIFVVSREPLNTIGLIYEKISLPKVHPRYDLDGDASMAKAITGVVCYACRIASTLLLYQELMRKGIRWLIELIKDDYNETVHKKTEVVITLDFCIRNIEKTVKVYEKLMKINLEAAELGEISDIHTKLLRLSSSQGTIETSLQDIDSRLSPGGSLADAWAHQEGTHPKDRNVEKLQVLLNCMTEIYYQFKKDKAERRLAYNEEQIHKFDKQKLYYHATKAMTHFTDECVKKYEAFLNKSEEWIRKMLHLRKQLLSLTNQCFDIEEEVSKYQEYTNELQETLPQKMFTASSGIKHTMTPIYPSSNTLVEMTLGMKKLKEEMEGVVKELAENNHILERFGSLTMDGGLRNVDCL

[2] = molecular target: T2, Testis-specific serine/threonine-protein kinase 1 (Homo sapiens) (UniProt Q9BXA7); settings: at 0.1 µM
T2 sequence (whole entry): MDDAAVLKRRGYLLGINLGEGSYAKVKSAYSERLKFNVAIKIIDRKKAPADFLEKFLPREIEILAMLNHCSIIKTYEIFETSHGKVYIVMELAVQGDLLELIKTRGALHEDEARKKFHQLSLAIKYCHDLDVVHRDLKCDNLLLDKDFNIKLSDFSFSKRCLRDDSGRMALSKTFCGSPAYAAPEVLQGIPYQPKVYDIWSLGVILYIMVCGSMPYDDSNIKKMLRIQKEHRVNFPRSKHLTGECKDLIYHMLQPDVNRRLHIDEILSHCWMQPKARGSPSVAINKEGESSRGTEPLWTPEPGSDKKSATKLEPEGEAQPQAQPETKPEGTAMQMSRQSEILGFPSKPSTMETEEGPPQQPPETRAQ

[3] = molecular target: T2, Testis-specific serine/threonine-protein kinase 1 (Homo sapiens); settings: at 1 µM
[4] = molecular target: T3, Testis-specific serine/threonine-protein kinase 2 (Homo sapiens) (UniProt Q96PF2); settings: at 0.1 µM
T3 sequence (whole entry): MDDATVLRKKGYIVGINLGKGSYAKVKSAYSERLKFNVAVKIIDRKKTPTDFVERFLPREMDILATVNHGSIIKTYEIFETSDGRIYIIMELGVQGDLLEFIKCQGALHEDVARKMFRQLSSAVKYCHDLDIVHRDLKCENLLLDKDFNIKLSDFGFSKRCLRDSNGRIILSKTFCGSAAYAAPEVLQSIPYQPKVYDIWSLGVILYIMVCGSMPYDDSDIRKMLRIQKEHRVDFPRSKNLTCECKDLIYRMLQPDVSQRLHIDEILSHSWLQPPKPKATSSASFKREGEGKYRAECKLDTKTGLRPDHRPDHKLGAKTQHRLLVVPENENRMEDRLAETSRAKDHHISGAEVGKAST

[5] = molecular target: T3, Testis-specific serine/threonine-protein kinase 2 (Homo sapiens); settings: at 1 µM
[6] = molecular target: Casein kinase I isoform alpha (Homo sapiens) (UniProt P48729); settings: at 0.1 µM
[7] = molecular target: Casein kinase I isoform alpha (Homo sapiens) (UniProt P48729); settings: at 1 µM
[8] = molecular target: Casein kinase I isoform gamma-1 (Homo sapiens) (UniProt Q9HCP0); settings: at 0.1 µM
[9] = molecular target: Casein kinase I isoform gamma-1 (Homo sapiens) (UniProt Q9HCP0); settings: at 1 µM
[10] = molecular target: Casein kinase I isoform gamma-2 (Homo sapiens) (UniProt P78368); settings: at 0.1 µM;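 note: values are mean inhibition figures reported as part of the GSK PKIS dataset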
Casein kinase I isoform gamma-2 (Homo sapiens), sequence (P78368 whole entry, looked up, canonical isoform): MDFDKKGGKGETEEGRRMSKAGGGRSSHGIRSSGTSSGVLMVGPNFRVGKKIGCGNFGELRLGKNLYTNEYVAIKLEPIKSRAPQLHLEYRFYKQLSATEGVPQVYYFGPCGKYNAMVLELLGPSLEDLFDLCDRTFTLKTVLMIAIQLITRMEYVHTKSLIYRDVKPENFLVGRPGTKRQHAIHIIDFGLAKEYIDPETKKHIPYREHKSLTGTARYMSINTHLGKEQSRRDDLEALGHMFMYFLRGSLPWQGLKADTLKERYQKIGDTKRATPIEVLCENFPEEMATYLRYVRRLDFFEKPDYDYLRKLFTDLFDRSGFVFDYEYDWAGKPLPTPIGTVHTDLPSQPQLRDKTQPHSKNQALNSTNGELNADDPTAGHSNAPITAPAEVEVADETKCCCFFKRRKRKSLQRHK

Casein kinase I isoform gamma-1 (Homo sapiens), sequence (Q9HCP0 whole entry, looked up, canonical isoform): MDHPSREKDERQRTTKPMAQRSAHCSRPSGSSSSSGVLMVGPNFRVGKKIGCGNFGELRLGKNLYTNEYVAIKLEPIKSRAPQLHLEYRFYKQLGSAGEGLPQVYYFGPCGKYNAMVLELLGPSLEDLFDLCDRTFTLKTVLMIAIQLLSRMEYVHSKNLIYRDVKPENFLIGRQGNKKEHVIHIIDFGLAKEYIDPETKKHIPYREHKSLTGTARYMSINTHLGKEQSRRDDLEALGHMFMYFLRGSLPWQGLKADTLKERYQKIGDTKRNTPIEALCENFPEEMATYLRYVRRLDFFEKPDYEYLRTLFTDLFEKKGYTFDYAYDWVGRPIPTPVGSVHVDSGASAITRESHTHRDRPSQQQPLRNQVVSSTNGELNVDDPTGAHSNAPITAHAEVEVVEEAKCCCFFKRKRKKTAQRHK
Casein kinase I isoform alpha (Homo sapiens), sequence (P48729 2-337 limits assumed): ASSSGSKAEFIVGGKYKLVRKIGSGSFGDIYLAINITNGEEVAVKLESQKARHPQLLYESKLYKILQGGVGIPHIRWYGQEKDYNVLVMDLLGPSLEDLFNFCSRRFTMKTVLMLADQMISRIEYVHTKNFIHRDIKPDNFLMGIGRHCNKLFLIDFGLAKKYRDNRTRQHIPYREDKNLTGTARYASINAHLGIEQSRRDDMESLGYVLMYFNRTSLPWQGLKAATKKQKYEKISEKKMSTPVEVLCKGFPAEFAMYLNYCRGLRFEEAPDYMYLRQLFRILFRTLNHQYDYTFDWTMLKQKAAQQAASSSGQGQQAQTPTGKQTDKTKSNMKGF

SMILES | inhibition [1] [%] | inhibition [2] [%] | inhibition [3] [%] | inhibition [4] [%] | inhibition [5] [%] | inhibition [6] [%] | inhibition [7] [%] | inhibition [8] [%] | inhibition [9] [%] | inhibition [10] [%]
NC(=O)c1sc(-n2cnc3cc(C(F)(F)F)ccc32)cc1OCc1ccccc1Br | 1.3 | 2.93 | 3.05 | 2.48 | 1.1 | 1.1 | -0.24 | 1.09 | -0.28 | 0.61
CCn1c(-c2nonc2N)nc2c(C#CC(C)(C)O)ncc(OCC3CCNCC3)c21 | 44.7 | 24.4 | 73 | 2.77 | 5.17 | 4.15 | 4.34 | -0.98 | 0.65 | -1.19
CCn1c(-c2nonc2N)nc2c(C#CC(C)(C)O)nc(O[C@@H](CN)c3ccccc3)cc21 | 68 | 85.5 | 95.6 | 1.41 | 14.8 | 1.59 | 4.15 | -0.58 | 7.01 | -0.78
CCn1c(-c2nonc2N)nc2c(C#CCN)ncc(OCCCN)c21 | 4.32 | -0.75 | 11.3 | -0.97 | 4.75 | 1.05 | -3.92 | -2.42 | -2.61 | -0.29
COc1cccc(COc2cc(-n3cnc4ccccc43)sc2C(N)=O)c1 | 1.53 | -0.31 | -0.86 | 0.72 | -0.49 | -2.17 | -2.7 | 1.18 | 2.68 | 2.02
COc1cc(C=NNc2ncnc3c2cnn3Cc2ccccc2)ccc1O | 3.75 | -3.19 | -2.62 | -2.34 | -2.56 | -0.09 | -4.3 | -3.34 | -3.33 | -2.95
COc1cccc(-n2ncc3c(N/N=C/c4ccncc4)ncnc32)c1 | 13.1 | 4.13 | 5.05 | 1.6 | 2.48 | 6.11 | 11.2 | 3.65 | 7.48 | 3.26
Nc1nonc1-c1nc2cnccc2n1C1CCCCC1 | 24.8 | 0.17 | 6.12 | -1.12 | -2.07 | -1.01 | -0.02 | -2.65 | -0.45 | -2.61
COc1cc2c(cc1Nc1nc(Nc3ccsc3C(N)=O)c3cc[nH]c3n1)N(C(=O)CN(C)C)CCC2 | 25 | 92.3 | 95.5 | 59.4 | 91.2 | -0.45 | 4.2 | -0.49 | 5.86 | –
CCn1c(-c2nonc2N)nc2c(C#CC(C)(C)O)ncc(OC[C@@H]3CCCN3)c21 | 41.2 | 20.6 | 70.4 | 4.9 | 2.67 | -1.71 | -2.58 | 1.04 | 2.69 | 1.05
NS(=O)(=O)c1ccc(N/C=C2\C(=O)Nc3ccc4ncsc4c32)cc1 | 46.7 | 5.24 | 19.4 | 1.13 | 2.94 | 3.99 | 14.7 | 4.38 | 9.59 | 2.65
Cc1cc(-c2ccco2)cc(C)c1/C=C/c1cncc(-c2nn[nH]n2)c1 | 2.37 | 1.7 | 2.37 | 1.46 | 0.42 | 1.02 | -0.59 | 1.01 | 1.56 | 0.62
NS(=O)(=O)c1ccc(-c2ccc3c(NC(=O)C4CC4)n[nH]c3c2)cc1 | 3.1 | 0.11 | -0.04 | 1.09 | -2.52 | 6.65 | 2.79 | 1.56 | 2.58 | 1
Fc1ccc(-c2ncn(C3CCNCC3)c2-c2ccnc(Oc3ccccc3)n2)cc1 | 2.78 | 2.36 | 1.65 | 0.82 | 0.7 | 4.72 | 30.9 | -1.52 | 4.5 | -1.96
